The nature of test [1]: inhibitors of TNFa-induced NFkB p65 translocation, primary screen, imaging, HUVEC, MLSMR starter and 10KST1 sets (AID 438;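 active = inhibition above 20% together with a positive visual image hit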;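 note: compound added about 3h40 before a 20 min TNFalpha stimulation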;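 for inhibition: signal is the nuclear over cytoplasmic p65 intensity ratio per well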). As to conditions: HUVEC TNFa-induced p65 nuclear translocation; cell count: measured here: nuclei count (cytotoxicity indicator), at 2.08 µM; inhibition: at 2 µM, stronger effect = higher value, 0% TNFa-plus-vehicle, 100% no-TNFa wells.
The nature of test [2]: reduction of polyQ htt aggregates in cells – imaging, exon1htt(103Q)mCFP cells, high-content imaging, primary screen (AID 483;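 active = visual image review flags a hit and inhibition of aggregation exceeds 20%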;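 note: compound exposure lasted 3 days before fixation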;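 for nuclei count: percent of the per-plate median nuclei count of sample wells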). As to conditions: exon1htt(103Q)mCFP cell line, aggregate imaging, at 2 µM; inhibition of aggregation: stronger effect = higher value; nuclei count: measured here: cell count, toxicity.
Test [3] can be described thus: endothelial E-selectin expression blockers – imaging, HUVEC, immunofluorescence, MLSMR starter and 10KST1 sets, primary screen (AID 487).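 For inhibition: signal is fraction of cell area covered by stained E-selectin grains.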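 For nuclei count: 100% = median nuclei count of all wells on the same plate.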 Particulars: HUVEC TNFalpha-induced E-selectin immunofluorescence imaging, at 2 µM; inhibition: stronger effect = higher value; nuclei count: measured here: cell number, toxicity.
Test [4] deals with Voltage-gated potassium channel subunit beta-2 (Rattus norvegicus) (UniProt P62483). Kind of test: inhibitors of rat Kvbeta2 reductase activity – biochemical, NADPH fluorescence, primary screen (AID 622;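 active = fluorescence slope higher than the sample average by over 3 SD, cut at about -0.22 in these data, passing the limit was not always enough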;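 note: slope of raw intensity against log time taken from 70 to 1610 s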). As to conditions: recombinant KvBeta, 4-cyanobenzaldehyde reduction, at 10 µM, stronger effect = higher value.
The target is the same in test [5]. The test is described as follows: enhancers of rat Kvbeta2 NADPH turnover – biochemical, NADPH fluorescence, primary screen (AID 623;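 active = NADPH fluorescence slope more negative than the mean of all samples by about 3 SD, 99.7% confidence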;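 note: fluorescence intensity change per second fitted from 20 to 320 s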). As to conditions: Recombinant KvBeta, NADPH fluorescence decrease slope, 10 min; at 10 µM; stronger effect = lower value.
Test [6] deals with Alpha-2C adrenergic receptor (Homo sapiens) (UniProt P18825). Kind of test: compounds altering alpha2C-coupled GIRK flux – cell-based, HEK293 alpha2C/GIRK1/2, thallium flux, primary screen (AID 624;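 active = fluorescence slope after compound addition differing from the mean of all screened samples at 99.7% confidence, in either direction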;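 note: slope of fluorescence ratio to pre-addition baseline per second over 15 to 24 s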). As to conditions: thallium flux BTC fluorescence, at 10 µM, actives lie on both sides.
The nature of test [7]: blockers of RIG-like receptor reporter activation – cell-based, Sendai virus stimulus, luciferase, 10K MLSCN set, TLR/RLR signaling modifier project, primary screen (AID 602276;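 active = inhibition at or above 50% at 10 µM; inactive = inhibition below 50%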;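 note: firefly luciferase from ISG56 promoter only with Renilla not read in this screen; 0% = Sendai virus plus DMSO and 100% = medium plus DMSO without virus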). As to conditions: HEK293 RL24 IRF3 luciferase reporter, at 10 µM, stronger effect = higher value. For orientation: Reporter assays use an easily measured gene product as a stand-in for the process of interest.

Test [8] is described as follows: TLR3 IRF3 reporter activation blockers – cell-based, poly I:C stimulus, luciferase, 10K MLSCN set, primary screen (AID 602277;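 active = inhibition of the reporter signal at or above 50%; inactive = inhibition below 50%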). As to conditions: HEK293-TLR3 RL24 IRF3 luciferase reporter, at 10 µM, stronger effect = higher value.

One may read the inhibition as the change of the read-out against control, counted positive when it falls.

Molecules are shown by their SMILES. Active and inactive are the calls of the source.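 Rule for the calls, unless noted: active = visually confirmed hit in the image check and inhibition above 20%; inconclusive = visually confirmed hit but inhibition not above 20%; inactive = no visual hit in the image check.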

Sequence of Alpha-2C adrenergic receptor (Homo sapiens) (P18825 whole entry, looked up): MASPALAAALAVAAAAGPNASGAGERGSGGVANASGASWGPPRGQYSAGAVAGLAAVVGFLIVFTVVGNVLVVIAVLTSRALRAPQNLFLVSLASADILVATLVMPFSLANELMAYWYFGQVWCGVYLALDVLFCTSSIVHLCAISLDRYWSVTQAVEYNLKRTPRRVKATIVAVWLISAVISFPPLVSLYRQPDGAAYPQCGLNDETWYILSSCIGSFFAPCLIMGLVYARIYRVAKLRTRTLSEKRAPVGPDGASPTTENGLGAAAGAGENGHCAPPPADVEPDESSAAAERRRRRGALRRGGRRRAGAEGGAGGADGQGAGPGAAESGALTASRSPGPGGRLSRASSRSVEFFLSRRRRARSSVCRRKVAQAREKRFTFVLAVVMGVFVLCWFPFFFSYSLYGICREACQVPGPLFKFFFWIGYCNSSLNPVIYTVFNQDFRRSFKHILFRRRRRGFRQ
Sequence of Voltage-gated potassium channel subunit beta-2 (Rattus norvegicus) (P62483 whole entry, looked up): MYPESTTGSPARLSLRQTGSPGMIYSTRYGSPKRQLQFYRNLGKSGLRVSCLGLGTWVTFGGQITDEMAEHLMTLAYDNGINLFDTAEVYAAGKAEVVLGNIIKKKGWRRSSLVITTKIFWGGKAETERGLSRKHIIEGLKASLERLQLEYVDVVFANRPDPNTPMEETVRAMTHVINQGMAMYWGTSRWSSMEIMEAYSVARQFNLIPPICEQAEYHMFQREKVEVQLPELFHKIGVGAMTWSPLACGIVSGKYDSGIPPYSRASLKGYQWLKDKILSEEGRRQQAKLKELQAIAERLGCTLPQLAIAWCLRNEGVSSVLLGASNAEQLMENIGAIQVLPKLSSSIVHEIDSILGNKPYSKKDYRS

With `Cc1cccc(Cn2c(SCCN3CCCCC3)nc3c2c(=O)[nH]c(=O)n3C)c1`, the cell count in test [1] turned out to be 497. The inhibition in test [1] was 6.4% (inactive); in test [3], 1.7% (inactive); in test [7] it was -12% (inactive); in test [8], 3.02% (inactive). Also, in test [2], the inhibition of aggregation was -13.5% (inactive). The nuclei count in test [2] came out at 82.4%; in test [3], 95.1%. Further, the fluorescence slope in test [4] was -0.442 (inactive). Further, in test [5], the NADPH fluorescence slope was 3.2e-05 (inactive). The slope in test [6] was 0.00451 (inactive).

Turning to `CCN1C(=O)c2ccccc2S(=O)c2ccc(C(=O)NC3CC3)cc21` (centres undefined), the cell count in test [1] amounted to 533. In addition, the inhibition in test [1] was 0.6% (inactive); in test [3], 6.3% (inactive); in test [7], 17.3% (inactive); in test [8], 24% (inactive). The inhibition of aggregation in test [2] is 20.1% (inactive). For the same compound, the nuclei count in test [2] came out at 74.1%; in test [3], 104%. Further, the fluorescence slope in test [4] was -0.505 (inactive). Besides, the NADPH fluorescence slope in test [5] was -2.6e-05 (inactive). For the same compound, the slope in test [6] is 0.0077 (inactive).

Regarding `O=C(Nn1c(C2CC2)nc2ccccc2c1=O)c1ccco1`, the cell count in test [1] was 579. In addition, the inhibition was -12.1% (inactive) in test [1], -38.3% (inactive) in test [3], 9.09% (inactive) in test [7] and 23.5% (inactive) in test [8]. Further, the inhibition of aggregation in test [2] was 9.9% (inactive). For the same compound, the results for the nuclei count in test [2] and in test [3] were 95.2% and 116%, respectively. Besides, the fluorescence slope in test [4] is -0.48 (inactive). The NADPH fluorescence slope in test [5] was 6.6e-05 (inactive). In addition, in test [6], the slope was 0.00689 (inactive).

For `Cn1c(NC(=O)c2ccccc2NC(=O)C(C)(C)C)nc2ccccc21`, the cell count in test [1] was found to be 704. In addition, the inhibition in test [1] is -3.2% (inactive); in test [3], -10.7% (inactive); in test [7] it was 1.78% (inactive); in test [8] it was -25.9% (inactive). Also, the inhibition of aggregation in test [2] is 11.9% (inactive). The nuclei count stood at 98.3% in test [2] and 126% in test [3]. The fluorescence slope in test [4] was -0.163 (active). In addition, the NADPH fluorescence slope in test [5] is 5.8e-06 (inactive). For the same compound, the slope in test [6] is 0.00774 (inactive).

Regarding `O=C(COc1ccc2ccccc2c1)N1CCCC1`, the cell count in test [1] was found to be 315. Also, the inhibition in test [1] is -1.8% (inactive); in test [3], -27.1% (inactive); in test [7], -31.9% (inactive); in test [8] it was -85% (inactive). For the same compound, the inhibition of aggregation in test [2] is 4% (inactive). The figures for the nuclei count in test [2] and in test [3] were 77.8% and 97.9%, respectively. For the same compound, the fluorescence slope in test [4] was -0.28 (inactive). In addition, the NADPH fluorescence slope in test [5] is -1.8e-06 (inactive). For the same compound, the slope in test [6] was 0.00518 (inactive).

Regarding `O=C(CCCNS(=O)(=O)c1ccccc1)NCc1ccco1`, in test [1], the cell count was found to be 242. Besides, the inhibition in test [1] was -6.9% (inactive); in test [3], 27.9% (inactive); in test [7] it was 12.9% (inactive); in test [8], 10.4% (inactive). The inhibition of aggregation in test [2] was 22.9% (inactive). Besides, the nuclei count in test [2] stood at 80.7%; in test [3], 80.8%. Also, in test [4], the fluorescence slope was -0.425 (inactive). The NADPH fluorescence slope in test [5] was -1.4e-05 (inactive). Further, in test [6], the slope is 0.00453 (inactive).

As to `O=C(CSc1n[nH]c(-c2ccco2)n1)Nc1sc2c(c1C(=O)Nc1ccccc1)CCCC2`, the cell count in test [1] was 298. The inhibition was -4.3% (inactive) in test [1], -73.5% (inactive) in test [3], 4.06% (inactive) in test [7] and 21.7% (inactive) in test [8]. In addition, the inhibition of aggregation in test [2] was 3.5% (inactive). For the same compound, the nuclei count in test [2] was 88.7%; in test [3], 91%. For the same compound, the fluorescence slope in test [4] was -0.447 (inactive). Moreover, the NADPH fluorescence slope in test [5] is -3.7e-05 (inactive). The slope in test [6] is 0.00332 (inactive).

Take `O=C(COC(=O)C12CC3CC(CC(C3)C1)C2)NCc1ccco1`: the cell count in test [1] stood at 661. Besides, the inhibition was 3.4% (inactive) in test [1], -28.3% (inactive) in test [3], 11.1% (inactive) in test [7] and 31.8% (inactive) in test [8]. Besides, the inhibition of aggregation in test [2] is -6.5% (inactive). The results for the nuclei count in test [2] and in test [3] were 109% and 113%, respectively. In addition, the fluorescence slope in test [4] is -0.561 (inactive). For the same compound, the NADPH fluorescence slope in test [5] is 7.7e-06 (inactive). Also, the slope in test [6] was 0.00593 (inactive).

Take `Cc1ccnc(SCCn2c(N3CCN(Cc4ccccc4)CC3)nc3c2c(=O)[nH]c(=O)n3C)n1`: in test [1], the cell count amounted to 665. The inhibition in test [1] was -22.3% (inactive); in test [3], -36.7% (inactive); in test [7] it was -0.348% (inactive); in test [8] it was 0.626% (inactive). The inhibition of aggregation in test [2] was 0.8% (inactive). For the same compound, the nuclei count was 120% in test [2] and 96.2% in test [3]. Moreover, the fluorescence slope in test [4] was -0.542 (inactive). The NADPH fluorescence slope in test [5] was -3.1e-05 (inactive). For the same compound, the slope in test [6] was 0.00641 (inactive).

(Values after PubChem BioAssay.)
